Assay [1] in a line: NCI Yeast Anticancer Drug Screen. Data for the rad50 strain (AID 155).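 Further: 0% = growth of vehicle-only cultures of the same strain.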 The settings on record: S. cerevisiae rad50 strain growth inhibition, stronger effect = higher value. Summed up:
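A DNA repair-deficient yeast mutant serves as the test organism; compound-induced growth inhibition is calculated against vehicle-treated cells.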

The nature of assay [2]: NCI Yeast Anticancer Drug Screen. Data for the mec2-1 strain (AID 157). As to conditions: S. cerevisiae mec2-1 strain, stronger effect = higher value. Summed up: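 Cells of the genetically defined mec2-1 yeast strain are incubated with test compound. Inhibition of growth is calculated against vehicle-treated controls.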
Assay [3] is described as follows: NCI Yeast Anticancer Drug Screen. Data for the sgs1 mgt1 strain (AID 161).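 Further: 0% = growth of cultures given vehicle only.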 As to conditions: S. cerevisiae sgs1 mgt1 strain, stronger effect = higher value. Summed up:
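Inhibition of yeast growth, normalised to vehicle-treated controls, is reported for a strain bearing genetic alterations in DNA damage repair.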

Assay [4] is described as follows: NCI Yeast Anticancer Drug Screen. Data for the cln2 rad14 strain (AID 165).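 Further: 0% = growth equal to vehicle treated cultures.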 As to conditions: S. cerevisiae cln2 rad14 strain, stronger effect = higher value. Put shortly:
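The screen exposed genetically defined yeast (cln2 rad14) to test compounds and scored growth inhibition relative to vehicle-treated controls.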

Assay [5] can be described thus: NCI Yeast Anticancer Drug Screen. Data for the bub3 strain (AID 167). The settings on record: S. cerevisiae bub3 mutant strain, stronger effect = higher value. Summed up: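 Inhibition values come from growth of compound-treated mutant yeast normalised to vehicle-treated controls.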
The nature of assay [6]: NCI Yeast Anticancer Drug Screen. Data for the mlh1 rad18 strain (AID 175). The settings on record: S. cerevisiae mlh1 rad18 strain growth inhibition, stronger effect = higher value. Summed up: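 Compound-treated yeast growth, normalised to vehicle controls. Strain bears defined DNA repair mutations.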
The mark [7] stands for this setting: at 5.0 µM (retest, dose inferred, filed as 0.5).
[8] abbreviates: at 50.0 µM (retest, dose inferred, filed as 5.0).

This is part of a sample that, as a whole, favours compounds with a hit. Of some 79,000 tested, about 15% had one in any assay. Values without a mark were called inactive. Active and inactive are the calls of the source. No stated cut-off is given here; in the data, active means growth inhibition above about 70%; inactive means the rest.

Regarding `N#Cc1c(Cl)nc2ccccc2c1N=[N+]=[N-]`, the growth inhibition in assay [1] (setting [7]) was -1%; in assay [1] (setting [8]), 12%; in assay [1] (at 50.0 µM) it was 50.6%; in assay [2] (setting [7]), -19%; in assay [2] (setting [8]), -9%; in assay [2] (at 50.0 µM), 63.3%. Further, the growth inhibition in assay [3] (setting [7]) was -14%; in assay [3] (setting [8]), 18%; in assay [3] (at 50.0 µM), 56.2%; in assay [4] (setting [7]), 6%; in assay [4] (setting [8]), 8%; in assay [4] (at 50.0 µM), 50.5%. In addition, the growth inhibition was -8% in assay [5] (setting [7]); -15% in assay [5] (setting [8]); 14.8% in assay [5] (at 50.0 µM); -18% in assay [6] (setting [7]); 8% in assay [6] (setting [8]); 58.2% in assay [6] (at 50.0 µM).
For the molecule `CCC[CH2][Sn]1([CH2]CCC)[O]C(=O)CN=Cc2c(ccc3ccccc23)[O]1`, the growth inhibition was 47% in assay [1] (setting [7]); 47% in assay [1] (setting [8]); 91.2% (active) in assay [1] (at 50.0 µM); 74% (active) in assay [2] (setting [7]); 74% (active) in assay [2] (setting [8]); 94% (active) in assay [2] (at 50.0 µM). The growth inhibition in assay [3] (setting [7]) is 38%; in assay [3] (setting [8]) it was 38%; in assay [3] (at 50.0 µM), 92.9% (active); in assay [4] (setting [7]), 48%; in assay [4] (setting [8]), 48%; in assay [4] (at 50.0 µM), 92.6% (active). Also, the growth inhibition in assay [5] (setting [7]) is 53%; in assay [5] (setting [8]), 53%; in assay [5] (at 50.0 µM), 92.6% (active); in assay [6] (setting [7]), 67%; in assay [6] (setting [8]), 67%; in assay [6] (at 50.0 µM), 91.7% (active).
Regarding `O=C(O)C(Br)C(Br)c1ccccc1[N+](=O)[O-]` (stereo not given), the growth inhibition is 15% in assay [1] (setting [7]); 81% (active) in assay [1] (setting [8]); 96.5% (active) in assay [1] (at 50.0 µM); 8% in assay [2] (setting [7]); 60% in assay [2] (setting [8]); 89% (active) in assay [2] (at 50.0 µM). Also, the growth inhibition in assay [3] (setting [7]) is 20%; in assay [3] (setting [8]), 79% (active); in assay [3] (at 50.0 µM) it was 95% (active); in assay [4] (setting [7]), 21%; in assay [4] (setting [8]), 72% (active); in assay [4] (at 50.0 µM) it was 77.2% (active). For the same molecule, the growth inhibition in assay [5] (setting [7]) was 3%; in assay [5] (setting [8]), 79% (active); in assay [5] (at 50.0 µM) it was 96% (active); in assay [6] (setting [7]), 11%; in assay [6] (setting [8]), 85% (active); in assay [6] (at 50.0 µM), 92% (active).
Regarding `Cn1c2ccccc2c2c(C#N)c(C#N)c([N+](=O)[O-])cc21`, the growth inhibition is 30% in assay [1] (setting [7]); 98% (active) in assay [1] (setting [8]); 97.2% (active) in assay [1] (at 50.0 µM); 29% in assay [2] (setting [7]); 98% (active) in assay [2] (setting [8]); 78.5% (active) in assay [2] (at 50.0 µM). Moreover, the growth inhibition in assay [3] (setting [7]) is 9%; in assay [3] (setting [8]) it was 98% (active); in assay [3] (at 50.0 µM), 75.2% (active); in assay [4] (setting [7]), 9%; in assay [4] (setting [8]) it was 97% (active); in assay [4] (at 50.0 µM), 42%. The growth inhibition was 27% in assay [5] (setting [7]); 98% (active) in assay [5] (setting [8]); 93.2% (active) in assay [5] (at 50.0 µM); 26% in assay [6] (setting [7]); 98% (active) in assay [6] (setting [8]); 76.8% (active) in assay [6] (at 50.0 µM).
On to `CC(C)OC(=O)c1cc([N+](=O)[O-])cc([N+](=O)[O-])c1Sc1ncnc2nc[nH]c12`, for which the growth inhibition in assay [1] (setting [7]) is 49%; in assay [1] (setting [8]), 54%; in assay [1] (at 50.0 µM), 14.2%; in assay [2] (setting [7]) it was 11%; in assay [2] (setting [8]), 49%; in assay [2] (at 50.0 µM) it was 15.5%. For the same molecule, the growth inhibition was 44% in assay [3] (setting [7]); 83% (active) in assay [3] (setting [8]); 20.9% in assay [3] (at 50.0 µM); 44% in assay [4] (setting [7]); 57% in assay [4] (setting [8]); 65.8% in assay [4] (at 50.0 µM). Besides, the growth inhibition in assay [5] (setting [7]) is 45%; in assay [5] (setting [8]), 79% (active); in assay [5] (at 50.0 µM) it was 24.7%; in assay [6] (setting [7]), 35%; in assay [6] (setting [8]), 42%; in assay [6] (at 50.0 µM), 66.8%.
Take `COc1ccc(Cc2ccc(N)cc2)cc1`: the growth inhibition was -149% in assay [1] (setting [7]); 78% (active) in assay [1] (setting [8]); 92.2% (active) in assay [1] (at 50.0 µM); -52% in assay [2] (setting [7]); 68% in assay [2] (setting [8]); 86.7% (active) in assay [2] (at 50.0 µM). For the same molecule, the growth inhibition in assay [3] (setting [7]) is -68%; in assay [3] (setting [8]), 85% (active); in assay [3] (at 50.0 µM), 89.5% (active); in assay [4] (setting [7]), -61%; in assay [4] (setting [8]) it was 91% (active); in assay [4] (at 50.0 µM), 87.8% (active). Moreover, the growth inhibition in assay [5] (setting [7]) is -66%; in assay [5] (setting [8]) it was 76% (active); in assay [5] (at 50.0 µM), 91.1% (active); in assay [6] (setting [7]), -132%; in assay [6] (setting [8]), 86% (active); in assay [6] (at 50.0 µM), 96.8% (active).
Consider `CCOC1(OCC)Oc2c(Cl)c(Cl)c(Cl)c(Cl)c2OC1(OCC)OCC`, for which the growth inhibition in assay [1] (setting [7]) was 11%; in assay [1] (setting [8]) it was 97% (active); in assay [1] (at 50.0 µM), 98.3% (active); in assay [2] (setting [7]), 13%; in assay [2] (setting [8]), 98% (active); in assay [2] (at 50.0 µM), 98.9% (active). The growth inhibition in assay [3] (setting [7]) is 12%; in assay [3] (setting [8]), 96% (active); in assay [3] (at 50.0 µM), 98.5% (active); in assay [4] (setting [7]) it was 16%; in assay [4] (setting [8]), 97% (active); in assay [4] (at 50.0 µM), 97.4% (active). Further, the growth inhibition was 13% in assay [5] (setting [7]); 97% (active) in assay [5] (setting [8]); 98% (active) in assay [5] (at 50.0 µM); 14% in assay [6] (setting [7]); 96% (active) in assay [6] (setting [8]); 98.7% (active) in assay [6] (at 50.0 µM).
For the molecule `COc1ccccc1/C=C\C(=O)c1ccccc1`, the growth inhibition in assay [1] (setting [7]) was 2%; in assay [1] (setting [8]) it was 89% (active); in assay [1] (at 50.0 µM), 98.7% (active); in assay [2] (setting [7]), 1%; in assay [2] (setting [8]) it was 98% (active); in assay [2] (at 50.0 µM), 99.4% (active). Further, the growth inhibition was 2% in assay [3] (setting [7]); 95% (active) in assay [3] (setting [8]); 99.2% (active) in assay [3] (at 50.0 µM); -4% in assay [4] (setting [7]); 57% in assay [4] (setting [8]); 89.8% (active) in assay [4] (at 50.0 µM). The growth inhibition in assay [5] (setting [7]) was 5%; in assay [5] (setting [8]), 98% (active); in assay [5] (at 50.0 µM), 98.8% (active); in assay [6] (setting [7]), 2%; in assay [6] (setting [8]) it was 98% (active); in assay [6] (at 50.0 µM) it was 98.8% (active).
Turning to `Cc1ccc2c(c1)C1(C)C=C(CN3CCN(C)CC3)C(=O)CC1O2` (stereo not given), the growth inhibition was 16% in assay [1] (setting [7]); 97% (active) in assay [1] (setting [8]); 99.6% (active) in assay [1] (at 50.0 µM); 20% in assay [2] (setting [7]); 99% (active) in assay [2] (setting [8]); 99.7% (active) in assay [2] (at 50.0 µM). The growth inhibition in assay [3] (setting [7]) was 22%; in assay [3] (setting [8]), 99% (active); in assay [3] (at 50.0 µM), 99.8% (active); in assay [4] (setting [7]), -4%; in assay [4] (setting [8]) it was 99% (active); in assay [4] (at 50.0 µM), 99.6% (active). Besides, the growth inhibition was -3% in assay [5] (setting [7]); 99% (active) in assay [5] (setting [8]); 99.7% (active) in assay [5] (at 50.0 µM); 11% in assay [6] (setting [7]); 99% (active) in assay [6] (setting [8]); 99.5% (active) in assay [6] (at 50.0 µM).
Consider `CCOC(=O)/C(Cl)=C(\OCC)C(=O)OCC`, for which the growth inhibition is 14% in assay [1] (setting [7]); 10% in assay [1] (setting [8]); -6.4% in assay [1] (at 50.0 µM); 6% in assay [2] (setting [7]); 13% in assay [2] (setting [8]); 12.3% in assay [2] (at 50.0 µM). Also, the growth inhibition in assay [3] (setting [7]) was 2%; in assay [3] (setting [8]) it was 19%; in assay [3] (at 50.0 µM) it was 20%; in assay [4] (setting [7]) it was -5%; in assay [4] (setting [8]) it was 19%; in assay [4] (at 50.0 µM) it was 44.9%. The growth inhibition in assay [5] (setting [7]) is -1%; in assay [5] (setting [8]) it was 8%; in assay [5] (at 50.0 µM) it was 26.4%; in assay [6] (setting [7]), 12%; in assay [6] (setting [8]), 22%; in assay [6] (at 50.0 µM), 21.1%.

(Values after PubChem BioAssay (NCI).)
